In the library only some 2.4% were active in any assay of this set; here they are far more common.
D2 antag: antagonizes the human D2 dopamine receptor; P14416; HEK293 TREx D2 cells, calcium flux, dopamine EC80; inhibition, % at 10 µM; actives 2% (n = 340,000); AID 485344; in the data active = inhibition above about 30%; inactive = below that, where a call was filed; also: 0% is about no effect
Target sequence (P14416 whole entry, looked up): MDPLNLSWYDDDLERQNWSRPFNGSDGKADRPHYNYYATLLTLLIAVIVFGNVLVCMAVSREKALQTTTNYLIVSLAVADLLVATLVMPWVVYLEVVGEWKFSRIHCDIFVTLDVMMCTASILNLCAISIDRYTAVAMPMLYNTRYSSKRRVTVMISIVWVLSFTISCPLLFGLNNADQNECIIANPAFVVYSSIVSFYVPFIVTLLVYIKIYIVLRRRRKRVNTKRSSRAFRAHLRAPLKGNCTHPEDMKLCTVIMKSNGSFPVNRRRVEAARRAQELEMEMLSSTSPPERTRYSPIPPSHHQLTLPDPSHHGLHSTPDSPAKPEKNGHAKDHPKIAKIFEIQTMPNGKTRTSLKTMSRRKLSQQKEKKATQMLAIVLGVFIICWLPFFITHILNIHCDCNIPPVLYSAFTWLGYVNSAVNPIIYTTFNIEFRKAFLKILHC
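Tetracycline-induced HEK293 T-REx cells expressing D2 force-coupled to calcium signalling were dye-loaded, exposed to compound for 180 s, then challenged with an EC80 of dopamine; calcium flux was followed kinetically for a further 180 s.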
D2 ag-1: agonists of human D2 dopamine receptor (beta-arrestin); DiscoveRx PathHunter D2 beta-arrestin, luminescence, 90 min; 100% = 57 uM dopamine signal; actives 0.084% (n = 360,000); AID 624465; activation, % (no concentration beside the values); in the data active = activation above about 40%
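DiscoveRx PathHunter D2 beta-arrestin cells (2,100/well) attached overnight, then compound-stimulated 90 min at 37 C in HBSS/10 mM HEPES/0.1% Tween-20 buffer; beta-galactosidase complementation read by luminescence after 1 h at ambient temperature. Dopamine 57 uM final (EC100) as control.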
D2 PAM-1: human D2 receptor positive allosteric modulation. DiscoveRx D2 beta-arrestin cells, luminescence, 90 min; 100% = 57 uM dopamine signal. potentiation, % (concentration not given with the values). P14416. actives 0.23% (n = 360,000); in the data active = potentiation above about 50%
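PathHunter D2 cells, attached overnight at 37 deg C, received compound in DMSO plus dopamine at EC20 (50 nM final) for 90 min at 37 deg C. Beta-arrestin recruitment was read as luminescence after 1 h with detection reagent at ambient temperature.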
D2 ag-2: D2 dopamine receptor (human) agonism | HEK293 T-REx D2 cells, calcium flux agonist mode | activation, % at 2 µM | actives 0.53% (n = 340,000) | AID 485358;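 active = activation over 3 SD above normal in the single-dose calcium agonist read, cut at about 30% in these data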; also: 0% is about no effect
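HEK293 Trex D2 cells, tetracycline-induced, o/n 30 C 5% CO2; no-wash Ca dye, RT 30–90 min; 10-cycle baseline, 23 nl cpd added, kinetic Ca read 180 s; agonist hits = positive Ca response.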
D2 PAM-2: positively modulates the human D2 dopamine receptor allosterically; actives 0.34% (n = 340,000); AID 485347; HEK293 T-REx D2, calcium flux, EC20 dopamine potentiation; potentiation, % at 10 µM; P14416;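 active = potentiation over 3 SD above the plate norm, cut at about 30% in these data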; also: 0% is about no effect
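Tetracycline-induced HEK293 T-REx cells force-coupled to calcium signalling expressed D2; compounds were pin-added after a 10 s baseline, read kinetically 180 s, then an EC20 dopamine challenge followed with a further 180 s calcium read.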
* = called active by the depositor; ? = inconclusive; · = not tested or not shown.

SMILES	D2 antag	D2 ag-1	D2 PAM-1	D2 ag-2	D2 PAM-2
COc1ccc(-c2noc(CCC(=O)NCCCN3CCN(c4ccc(F)cc4)CC3)n2)cc1	95*	-2	-4	1	-20
CCOC(=O)c1c(C)c(-c2ccccc2)n(CC(=O)NC2CCCCCC2)c1C	·	·	·	1	·
Cc1ccc(C(=O)N/C(=C\c2sccc2C)C(=O)NCCCN2CCOCC2)cc1	31*	-3	-11	0	-9
CC1CCCN(S(=O)(=O)c2cccc(C(=O)NCc3ccco3)c2)C1 (centres undefined)	·	3	-5	·	·
Cc1cc(C)c(S(=O)(=O)Nc2ccc(-c3ccc(N4CCCCC4)nn3)cc2)c(C)c1	·	·	·	1	-4
CON(C)S(=O)(=O)c1cccc(C(=O)Nc2ccc(S(=O)(=O)NC3=NCCCCC3)cc2)c1	33*	0	-18	-1	-4
O=C(CNC(=O)c1ccc([N+](=O)[O-])cc1)N/N=C\c1ccc(OC(=O)c2ccccc2)cc1	59*	2	27	-1	-4
O=c1c(CN2CCN(Cc3ccccc3F)C(CCO)C2)coc2ccccc12 (centres undefined)	-19	3	-11	9	1
CCN(c1ccc(OC)cc1)S(=O)(=O)c1nnc(NC(=O)COc2ccccc2)s1	-9	5	-6	0	37*
CC(C)(C)C(=O)NCCc1csc2nc(-c3ccc(F)cc3)nn12	·	·	·	1	-1
COc1ccc(Cn2c(C3CCCCC3)nc3c(c(=O)c4ccccc4n3C)c2=O)cc1	42*	-3	-16	5	-3
O=C(O)c1ccc(CNCc2ccc(Cl)cc2)s1	·	·	·	-1	-6
Cc1ccc(C)c(OCC(O)CN2CCN(CCN3C(=O)c4cccc5cccc(c45)C3=O)CC2)c1 (centres undefined)	-24	-2	-35	-2	-24
Cc1ccc(Nc2sc(C(=O)c3ccccc3)c(N)c2S(=O)(=O)c2ccccc2)c(C)c1	·	·	·	-1	8
Cc1ccsc1/C=N/NC(=O)c1nnn(-c2nonc2N)c1-c1ccc2c(c1)OCO2	2	-2	0	1	-6
Cc1ccc(CNC(=O)CN(C2CCCCC2)S(C)(=O)=O)cc1	3	-4	-7	0	-6
CCOc1ccc(Cl)cc1CNCCCSc1nnnn1C	·	·	·	·	-10
CSc1ccc(CCNC(=O)Cn2nc(C)n3c(cc4sccc43)c2=O)cc1	·	·	·	0	-5
COc1ccc(NC(=O)c2ccc3c(c2)CCN3S(=O)(=O)c2ccc(C)cc2)cc1Cl	·	·	·	1	14
O=C1C=C(Nc2ccc(Cl)cc2)CC(c2ccc(Cl)cc2)C1 (centres undefined)	48*	-1	-28	-2	28
COc1ccc(NC(=O)COc2ccc(C(=O)NC3CCCc4ccccc43)cc2OC)cc1 (centres undefined)	-2	-1	3	-2	36*
c1ccc(Nc2ccccc2Nc2ccccn2)nc1	34*	-1	-10	0	27
CCNC(=O)CC1C(=O)N(c2ccc(F)cc2)C(=O)N1Cc1ccc(OC)c(OC)c1 (centres undefined)	·	·	·	-1	20
O=C(CC1C(=O)N(c2ccc(F)cc2)C(=O)N1Cc1ccc2c(c1)OCO2)Nc1ccc(Cl)cc1 (centres undefined)	·	·	·	1	-22
Cc1[nH]c2ccccc2c1/C=N/Nc1ccc(F)cc1F	31*	·	·	1	1
SMILES	D2 antag	D2 ag-1	D2 PAM-1	D2 ag-2	D2 PAM-2
COc1cc(CNCCSc2nnnn2C)ccc1OCc1ccccc1C	·	·	·	1	-10
CCc1nnc(NC(=O)CSc2nnc(CNc3ccc(Cl)cc3)o2)s1	50*	6	4	0	9
COc1ccc(NC(=O)C2=CC(c3ccc(C)cc3)=NS(=O)(=O)N2C)cc1OC	22	-2	-16	0	-19
c1cnc2c(C3NCCc4c3[nH]c3ccccc43)cccc2c1 (centres undefined)	36*	-9	-95	0	-21
O=C(Nc1ccc2nc(SCC(=O)N3CCCC3)sc2c1)c1cccc(F)c1	·	·	·	-1	-6
CC(C)c1cnc2c(c1SCc1cccc(F)c1)c(=O)n(C)c(=O)n2C	·	·	·	0	-10
Cc1cc(NC(=O)C2CCCN2C(=O)Nc2c(C)cccc2C)ccc1-n1cnnn1 (centres undefined)	15	-2	-13	0	14
COc1ccc(/C=N/NC(=O)c2ccncc2)c(OC)c1	-9	-3	-2	-1	6
COc1ccc(NC(=O)CNS(=O)(=O)c2ccc(Cl)cc2)cc1	-4	1	1	0	45*
COc1ccc(C2CC(O)(c3ccccc3)Oc3c(C)ccc(C)c32)cc1 (centres undefined)	4	-4	-3	1	21
COc1ccc(-n2nnnc2SCC(=O)c2ccc3c(c2)OCCO3)cc1	-4	-4	-4	0	34*
NC(=O)c1c(NC(=O)C2COc3ccccc3O2)sc2c1CCN(Cc1ccccc1)C2 (centres undefined)	-2	-15	-23	42*	-3
N#CC(C#N)=C1C=C2C=C(N3CCOCC3)CCC2CC1 (centres undefined)	65*	-3	14	132*	-26
O=C(COc1ccc(Br)cc1Cl)NC1CCN(Cc2ccccc2)CC1	67*	-3	-23	1	-20
CCCCS(=O)(=O)N1C2=NC(C(=O)OC)=C(C(=O)OC)[C@@H]3N(C)c4ccc(OC)cc4[C@]23C[C@H]1C(=O)OC	34*	-3	-4	0	3
O=S1(=O)NC(=NCc2ccccc2)c2ccccc21	30*	-3	5	0	-7
CN(C(=O)Cn1c(=O)n(CCC(=O)NCc2ccc3c(c2)OCO3)c(=O)c2sccc21)c1ccccc1	·	·	·	0	·
CN(C)CCN1C(=O)C(=O)/C(=C(/O)c2ccc(OCc3ccccc3)cc2)C1c1ccncc1 (centres undefined)	42*	0	-1	1	3
COc1ccc(NC(=O)c2ccc3ccccc3c2)cc1	2	5	-1	0	9
CCOC(=O)C1CCCN(Cc2ccc(OCC)cc2)C1 (centres undefined)	28	-2	-11	42*	-27
Cc1nc(SCC(=O)NCc2ccco2)c2c3c(sc2n1)CCCC3	36*	-3	-5	1	1
CCNc1nc(Oc2ccc(=O)n(-c3ccccc3)n2)nc(N(C)C)n1	-1	-3	?	0	6
COc1cccc(NC(=O)CSC2=C(C#N)C(c3ccco3)C3=C(CCCC3=O)N2)c1 (centres undefined)	37*	1	-20	1	-3
CCN1CCN(c2ccc(S(=O)(=O)N3CCCCC3)cc2NC(=O)c2ccc([N+](=O)[O-])s2)CC1	10	?	74*	1	1
Cc1ccc(NC(=O)Cn2c(=O)n(CCC(=O)NCc3ccccc3Cl)c(=O)c3ccccc32)cc1	·	·	·	0	14
CNCCC=C1c2ccccc2CCc2ccccc21	42*	-6	-35	2	-27
[S-]C(=Nc1ccc(Cl)cc1)N[n+]1ccccc1	62*	-8	-5	-2	13
COc1ccc(/C(N)=N/OC(=O)c2ccc3c(c2)OCO3)cc1	-30	?	103*	1	4
COc1ccc2c(c1)C(=O)N(c1ccccc1)C(=O)C2	13	-3	20	1	31*
CCOc1ccc(CNc2nc3nc(C)c(Cc4ccccc4)c(=O)n3[nH]2)cc1	·	·	·	0	14
